# The list is not random: actives were taken first. Their share in the collection is about 4.3%.
# FAS-TE inh = inhibitors of human fatty acid synthase thioesterase domain | recombinant FAS-TE, OMFH fluorogenic substrate, fluorescence endpoint | inhibition, % at 15 µM | 360,000 tested, 0.67% active | AID 602261;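 active means compounds whose normalised, plate-corrected inhibition of enzyme fluorescence in the single-dose primary screen is 50% or more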;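 further: 0% = DMSO with enzyme and 100% = substrate without enzyme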
# ADAM17 inh = ADAM17 inhibition, QFRET primary screen; P78536; recombinant ADAM17, EDANS/DABCYL FRET peptide cleavage; inhibition, % at 6.95 µM; 370,000 tested, 0.83% active;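 active means inhibition above the mean of compounds lying between control limits plus 3 SD, set per campaign, cut at about 8.5% in these data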;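 further: 0% = DMSO-only wells as the low control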
# sPLA2-III inh = Blocks human group III sPLA2 activity; inhibition, % at 12.2 µM; Q9NZ20; 370,000 tested, 0.56% active; QFRET BODIPY PC-A2 liposome hydrolysis, fluorescence;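 active means inhibition above mean plus 3 SD of compounds lying within the high and low control bounds, cut at about 19% in these data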;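 further: 0% = median of test compound wells and 100% = no enzyme DMSO wells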
# Target sequence (Q9NZ20 whole entry, looked up): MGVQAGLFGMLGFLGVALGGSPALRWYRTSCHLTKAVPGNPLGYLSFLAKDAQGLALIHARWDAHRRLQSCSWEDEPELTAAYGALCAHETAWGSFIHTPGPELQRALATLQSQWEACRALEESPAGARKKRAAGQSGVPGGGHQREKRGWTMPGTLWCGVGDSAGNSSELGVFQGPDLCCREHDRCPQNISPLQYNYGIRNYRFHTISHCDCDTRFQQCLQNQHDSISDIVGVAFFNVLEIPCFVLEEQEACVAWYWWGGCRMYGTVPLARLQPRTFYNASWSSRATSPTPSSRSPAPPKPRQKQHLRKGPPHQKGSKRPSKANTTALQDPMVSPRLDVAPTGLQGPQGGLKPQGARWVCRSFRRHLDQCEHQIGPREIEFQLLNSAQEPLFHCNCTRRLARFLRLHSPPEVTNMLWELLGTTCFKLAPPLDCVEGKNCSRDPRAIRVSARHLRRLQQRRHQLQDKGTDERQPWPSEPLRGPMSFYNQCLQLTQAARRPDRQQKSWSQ
# GRIN3A LBD mod = modulates the human NR3A ligand-binding domain | 340,000 tested, 2.5% active | NR3A LBD differential scanning fluorimetry, Tm shift; 0% = protein alone, 100% = glycine-bound protein | Tm shift relative to glycine control, % at 25 µM;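 active means melting temperature shift of at least 10% of the positive control shift, at one fixed dose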
# ADAM10 inh = inhibitors of human ADAM10. inhibition, % at 7 µM. 370,000 tested, 0.62% active. O14672. AID 720582. recombinant ADAM10, EDANS/DABCYL FRET peptide cleavage, 3 h;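 active means inhibition above a per-campaign cutoff equal to the mean of compounds falling between control-based bounds plus 3 SD, cut at about 20% in these data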;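 further: 0% = DMSO wells while the 100% control is not disclosed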
# Active calls of the source: *; . = no result given; ! = not confirmed by another sample.
SMILES,FAS-TE inh,ADAM17 inh,sPLA2-III inh,GRIN3A LBD mod,ADAM10 inh
O=C1NC(Cc2cnc[nH]2)C(=O)N2CCCC12 (configuration not stated),.,-3.8,0.6,.,-14.8
COc1ccc(Nc2cc(Nc3ccccc3)ncn2)cc1,-6.3,0.8,1.6,30.8*,4.1
Clc1cccc(/C=N/Nc2ncnc3ccccc23)c1,12.9,-61.8,3.4,14.1*,-187.4
COc1ccc(S(=O)(=O)Nc2ccccc2-c2nnn(CC(=O)Nc3ccccc3OC)n2)cc1,14.4,4.2,-21.2,-3.1,0.5
COc1ccc(N=C2NC(=O)/C(=C\c3ccco3)S2)cc1,1.6,0.2,-17.5,-2.4,5.6
COc1cc(C2c3c([nH]c(=O)[nH]c3=O)Nc3ccc4ccccc4c32)cc(OC)c1OC (configuration not stated),0.7,-30.2,-21.1,30.1*,-78.3
O=C(NC(=S)Nc1nc(-c2ccccc2)cs1)c1cccs1,12.0,5.5,-6.2,27.6*,2.5
O=C(Oc1coc(CSc2ncccn2)cc1=O)c1ccc([N+](=O)[O-])cc1,.,-3.4,-0.9,.,-49.5
O=C(N/N=C/c1ccc2c(c1)OCO2)c1sc2cccc(Cl)c2c1Cl,2.8,-0.2,-6.1,24.1*,6.8
Cc1ccc2c(c1)[C@@H]1CN(C)CC[C@@H]1N2S(=O)(=O)c1ccc(F)cc1,0.2,-4.1,-9.4,14.5*,-6.8
O=C(NCCc1c[nH]c2ccccc12)OCc1cn(Cc2cccc(F)c2)nn1,.,2.4,-60.8,.,-1.6
CCCC(=O)OC12CCCN(C1)/C(=C/c1cccc(OC)c1)C2 (configuration not stated),.,1.3,3.2,.,4.2
O=C(Nc1ccc(OCc2ccccc2)cc1)Nc1cccnc1,-2.9,1.6,-10.0,14.6*,0.2
O=C(CSc1nc2ccccc2c(=O)n1-c1ccc(F)cc1F)c1c[nH]c2ccccc12,11.0,0.1,12.5,19.2*,-3.9
COc1ccc(-c2nn(-c3ccccc3)cc2C(=O)N(C)CC(=O)Nc2ccccc2Br)cc1,20.3,1.3,-16.2,-5.2,1.8
COc1cccc(OC)c1C(=O)NC(=S)Nc1ccc2c(c1)OCCO2,-1.2,-0.8,5.5,-0.8,7.9
COc1ccc(OC)c(NC(=O)c2cc(-c3cc(Cl)ccc3O)n[nH]2)c1,-4.8,-24.6,-9.6,33.2*,-71.4
COc1ccc(N2C(=O)CC(c3ccccc3)C2=O)cc1 (configuration not stated),-3.1,1.1,-7.1,2.0,3.8
CCCC1=NN2C(=N)/C(=C\c3cc(C)n(-c4cc(C)cc(C)c4)c3C)C(=O)N=C2S1,24.3,-3.4,-18.9,11.5*,-14.4
CCOC(=O)C1=C(c2ccccc2)NC(=S)NC1C (configuration not stated),-6.3,2.7,14.4,0.2,3.6
Cc1ccc2nc(SCC(=O)c3c(C)[nH]c4ccccc34)[nH]c2c1,8.8,5.1,-18.2,11.8*,10.8
Cn1cccc1C(=O)N1CCN(S(=O)(=O)c2ccc(F)cc2)CC1,.,-2.2,-1.4,.,0.4
CCN1C(=O)C(CC(=O)Nc2ccc(OC)cc2)N(Cc2ccc3c(c2)OCO3)C1=S (configuration not stated),17.4,0.2,-45.0,21.8*,13.1
Cc1cc(C(C)(C)C)cc(S(=O)(=O)Nc2ccc(O)c(C(=O)O)c2)c1C,-0.2,2.2,-29.5,-8.0,3.7
S=C(Nc1ccccc1)Nc1cccc(Br)c1,0.4,-3.5,0.0,16.2*,-5.2
SMILES,FAS-TE inh,ADAM17 inh,sPLA2-III inh,GRIN3A LBD mod,ADAM10 inh
CCOc1ccc(NC(=S)Nc2ccc(F)cc2)cc1,-4.2,-2.5,4.9,-7.9,-1.6
COc1ccc(C(=O)c2sc3nc(-c4ccccc4)ccc3c2N)cc1,24.7,.,.,17.6*,.
CC(C)(C)c1ccc(S(=O)(=O)N2CCCC(C(=O)NCc3ccco3)C2)cc1 (configuration not stated),.,-0.4,-19.8,.,-1.2
Cc1c(/C=N\NC(=O)c2ccc([N+](=O)[O-])cc2)cnn1C,-0.4,0.0,2.5,-4.5,1.9
O=C(Nc1ccc(NC(=O)c2cccnc2Cl)cc1)c1cccc(Cl)c1,1.1,-3.9,-0.3,21.9*,10.3
O=[N+]([O-])c1cccc(/C=C/c2ccc3cccc(O)c3n2)c1,5.4,2.9,13.9,7.2,6.9
CCCNC(=O)Nc1ccc2c(c1)C(=O)N(C)[C@H]1CC[C@@H](CC(=O)OC)O[C@H]1CO2,.,-7.0,4.5,.,-9.6
Cc1ccc(-c2csc(N(CCO)CCCn3c(C(F)(F)F)nc4cc(C(F)(F)F)ccc43)n2)cc1,14.5,-0.6,3.2,18.6*,-3.2
Nn1c(SCC(=O)Nc2ccc3c(c2)OCO3)nnc1-c1ccc(Cl)cc1,0.2,-0.2,2.1,17.9*,5.9
O=C1CC(SC(=Nc2ccccc2)Nc2ccccc2)C(=O)N1c1cccc(Cl)c1 (configuration not stated),28.5,2.2,-15.0,10.1*,8.0
O=C(COC(=O)C1CCN(S(=O)(=O)c2cccs2)CC1)Nc1ccccc1,0.4,3.5,-9.8,-0.9,5.8
O=C(Nc1cccc(NC(=O)c2ccc(-c3cccc(Br)c3)o2)c1)c1ccco1,31.2,4.2,-14.9,12.8*,-3.7
Cc1ccccc1CN1CCCCC(NC(=O)c2ccccc2F)C1=O (configuration not stated),.,-6.7,-0.3,.,-3.1
OCc1ncc(-c2ccccc2)s1,-8.4,-2.2,2.4,10.3*,3.0
CN(C)CCC(c1ccc(Cl)cc1)c1ccccn1 (configuration not stated),-2.6,-4.5,-8.9,15.7*!,-2.0
COc1cc(-c2c(C(=O)c3ccccc3)[nH]c(N)c2C(N)=O)ccc1O,.,-5.8,14.6,.,-6.3
Nc1[nH]c(=O)[nH]c(=O)c1N=Nc1cccc(Cl)c1,-10.4,1.9,2.5,15.9*,8.1
CN1N=C(c2ccc(Cl)cc2)CC(c2ccc(Cl)cc2)C1=O (configuration not stated),37.1,4.0,-5.8,1.7,2.6
C=CCCC1CN(Cc2ccc(OC)cc2)S(=O)(=O)c2c(cccc2N(C)S(=O)(=O)c2ccc(C)cc2)O1 (configuration not stated),.,-1.0,3.0,.,-1.8
CC(/C=N/NC(=O)COc1ccccc1C)=N\NC(=O)COc1ccccc1C,-4.0,-1.2,0.0,12.5*,-8.7
Nc1cc(-c2ccncc2)c[nH]c1=O,-3.4,-20.9,2.2,12.9*,-52.1
Cc1ccc(-c2nc3cc(NS(=O)(=O)c4ccc(C)cc4)ccc3o2)cc1,42.0,-3.5,-46.5,11.7*,-11.3
COc1ccc(Cl)cc1C(=O)Nc1ccc(OCC(=O)N2CCOCC2)cc1,-2.2,1.3,7.5,-0.5,1.9
O=C(N[C@H](Cc1ccccc1)C(=O)NCC1CCCO1)[C@H]1O[C@@H](n2ccc(=O)[nH]c2=O)[C@H](O)[C@@H]1O (some centres not stated),.,2.5,3.7,.,3.2
COc1cc(/C=C2/C(=N)N3C=CSC3=NC2=O)ccc1OCCCOc1ccccc1C,-3.2,-44.5,-9.2,17.8*,-139.7
NS(=O)(=O)c1ccc(N/N=C/c2ccc(O)cc2O)c([N+](=O)[O-])c1,10.8,-3.6,-6.7,29.8*,1.3
